In PubChem BioAssay (NCATS):
Starred links: 1 amine or outer side, 2 acyl side, 3 side chain; linkers in the order of their positions; H or OH if unused. Positions of bridges follow the written chain, without caps; N, C: chain ends. Non-standard residues stand in square brackets, D forms with d. Residues, ends and D or L forms follow the SMILES beside them. *: point of attachment. X2 = NC1=C[C@@H](O)C[C@H]([C@H](N[*:1])C(=O)[*:2])N1; ΔAla(3-NHCONH2) = NC(=O)NC=C(N)C(=O)O; β3hOrn = NCCC[C@H](N)CC(=O)*; Dap = NC[C@H](N)C(=O)O

Assay: qHTS profiling of the MIPE4 collection as inhibitors of Plasmodium falciparum (DD2) proliferation (AID 743345)
Settings: P. falciparum Dd2 in erythrocytes, SYBR Green DNA, 72 h; at 28.5 µM (top of the series)
Summary of the method: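 Erythrocytes infected with P. falciparum (0.3% parasitemia, 2.5% hematocrit) incubated with compounds 72 h at 37 C, 5% CO2. Lysis with saponin/Triton buffer containing SYBR Green I, overnight at room temperature in the dark; DNA fluorescence (485/535 nm) normalised to 0.29 uM artemisinin and DMSO.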

In order of falling parasite growth remaining, % of DMSO control (lower = more inhibition):
1. NCCC[C@H](N)CC(=O)N[C@H]1CNC(=O)[C@H]([C@H]2C[C@H](O)C=C(N)N2)NC(=O)C(=CNC(N)=O)NC(=O)[C@H](CO)NC(=O)[C@H](CO)NC1=O (β3hOrn-[Dap]SS[ΔAla(3-NHCONH2)][X2]; lactam 1-C)  96%
2. CN(C)CCC=C1c2ccccc2COc2ccccc21  53.4%
3. CCCC[C@@H]1C[C@@H](C(=O)NC([C@H](C)Cl)[C@H]2O[C@H](S)[C@H](O)[C@@H](O)[C@@H]2O)N(C)C1 (some centres not stated)  38%
4. O=CN(O)CCCP(=O)(O)O  19.9%
5. Cc1nc2c(C#N)cccc2n1-c1ccc(C(=O)NC2CC2)s1  9.03%
6. COC1=C2C[C@H](C)C[C@H](OC)[C@@H](O)[C@@H](C)C=C(C)[C@H](OC(N)=O)[C@@H](OC)C=CC=C(C)C(=O)NC(=CC1=O)C2=O  7.35%
7. C[C@H]1C[C@H]2C3CCC4=CC(=O)C=C[C@@]4(C)[C@@]3(Cl)[C@@H](O)CC2(C)[C@@]1(OC(=O)c1ccco1)C(=O)CCl (some centres not stated)  6.79%
8. CN([C@@H](Cc1ccc(O[S+](=O)([O-])c2cccc3cnccc23)cc1)C(=O)N1CCN(C(=O)OCc2ccccc2)CC1)[S+](=O)([O-])c1cccc2cnccc12  6.72%
9. C[C@H]1Cc2c([nH]c3cc(Cl)c(F)cc23)[C@@]2(N1)C(=O)Nc1ccc(Cl)cc12  6.27%
10. CO[C@H]1C=CO[C@@]2(C)Oc3c(C)c(O)c4c(O)c(c(C=NN5CCN(C)CC5)c(O)c4c3C2=O)NC(=O)C(C)=CC=CC(C)[C@H](O)[C@@H](C)[C@@H](O)[C@@H](C)[C@@H](OC(C)=O)[C@H]1C (some centres not stated)  6.12%
11. CCOc1ccc(F)cc1C1(O)C(N)=Nc2ccc(Cl)cc21 (configuration not stated)  6.08%
12. CCN(CC)CCOc1ccc2c(=O)c3ccc(Cl)cc3n(CCN(CC)CC)c2c1  6.06%
